Unmarked numbers belong to inactive results. For some of these results: Potency and affinity values are given separately. Calls of active or inactive are those of the source. Unless noted, the rule behind the calls is not given here.

Assay [1] in a line: antimalarial activity against Dd2 strain (AID 2302;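 active = growth inhibition above 50% at the single 2 µM test dose, taken to imply half-maximal potency below 2 µM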;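 note: 0% = DMSO untreated growth and 100% = chloroquine plus artemisinin killed control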). To be noted: P. falciparum Dd2 in RBCs, LDH growth readout, 72 h; at 2 µM; stronger effect = higher value.
The nature of assay [2]: HepG2 cytotoxicity, primary screen, cytotoxicity control for P. falciparum antimalarial project, cell-based, ATP luminescence (AID 2303;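 active = inhibition above 50%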;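 note: 0% = DMSO wells and 100% = digitonin-killed cells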). The settings on record: HepG2 viability, 24-48 h, at 10 µM, stronger effect = higher value.
Assay [3] has as its target L-lactate dehydrogenase (Plasmodium falciparum (isolate CDC / Honduras)) (UniProt Q27743). In words: PfLDH activity inhibition – cell lysate, 3D7 strain, counter-screen for P. falciparum growth inhibition project (AID 2304).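 Note: 0% = vehicle and 100% = reference inhibitor.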 The settings on record: P. falciparum 3D7 crude extract, LDH APAD/NBT absorbance; at 2 µM; stronger effect = higher value. For orientation: A counterscreen serves to expose hits that act by an unwanted route or on another target.

A short description of assay [4]: inhibition of 3D7 malaria parasite growth – strain 3D7 (AID 2306).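 Note: 0% = DMSO wells and 100% = chloroquine plus artemisinin control wells.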 The settings on record: P. falciparum 3D7 erythrocytic growth, LDH absorbance, 72 h; at 2 µM; stronger effect = higher value.
Assay [5] concerns the target Calcium-dependent protein kinase 1 (Plasmodium falciparum (isolate 3D7)) (UniProt P62344). As to the kind of experiment: PfCDPK1 kinase inhibitors, biochemical, TCAMS library (AID 1159585; cut-off not given, nearly all actives have IC50 up to about 0.98 µM;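 note: inhibitors leave more ATP so luminescence rises with inhibition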). The settings on record: recombinant PfCDPK1, Kinase-Glo ATP depletion luminescence.
Assay [6] deals with Plasmodium falciparum protein kinase 6 (PK6, PF3D7_1337100) (UniProt Q8IDW1). As to the kind of experiment: PfPK6 kinase inhibitors, biochemical, TCAMS library (AID 1159586). To be noted: recombinant PfPK6, Kinase-Glo ATP depletion luminescence. On the technique in general: Kinase-Glo measures the ATP left after a reaction by luminescence.
The target in assay [7] is Protein kinase 7 (PK7), Plasmodium falciparum 3D7 (PF3D7_0213400) (UniProt Q7YTF7). As to the kind of experiment: inhibition of Plasmodium PK7 catalytic activity – biochemical, TCAMS antimalarial set, Kinase-Glo luminescence (AID 1159587). The settings on record: recombinant PfPK7, Kinase-Glo ATP depletion luminescence.
For assay [8], the target named is Calcium-dependent protein kinase 4 (Plasmodium falciparum (isolate 3D7)) (UniProt Q8IBS5). In words: PfCDPK4 kinase inhibitors, biochemical, TCAMS library (AID 1159588; cut-off not given, nearly all actives have IC50 up to about 0.91 µM). The settings on record: recombinant PfCDPK4, Kinase-Glo ATP depletion luminescence.
Chain of Calcium-dependent protein kinase 4 (Plasmodium falciparum (isolate 3D7)) (Q8IBS5 whole entry, looked up): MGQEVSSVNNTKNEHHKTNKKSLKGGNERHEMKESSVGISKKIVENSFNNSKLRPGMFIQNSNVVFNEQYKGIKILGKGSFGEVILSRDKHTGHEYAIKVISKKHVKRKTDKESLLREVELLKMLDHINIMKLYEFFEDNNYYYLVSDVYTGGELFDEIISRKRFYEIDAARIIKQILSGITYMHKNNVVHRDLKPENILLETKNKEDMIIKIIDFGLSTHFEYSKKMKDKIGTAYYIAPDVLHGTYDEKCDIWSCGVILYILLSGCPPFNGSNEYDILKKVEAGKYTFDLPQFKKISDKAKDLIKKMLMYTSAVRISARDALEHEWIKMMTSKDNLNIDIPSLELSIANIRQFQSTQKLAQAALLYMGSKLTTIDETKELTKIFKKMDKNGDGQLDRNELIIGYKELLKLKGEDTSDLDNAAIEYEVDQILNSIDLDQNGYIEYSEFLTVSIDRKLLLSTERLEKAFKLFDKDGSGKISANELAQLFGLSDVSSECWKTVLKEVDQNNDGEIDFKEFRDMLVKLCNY

Chain of Protein kinase 7 (PK7), Plasmodium falciparum 3D7 (PF3D7_0213400) (Q7YTF7 1-343): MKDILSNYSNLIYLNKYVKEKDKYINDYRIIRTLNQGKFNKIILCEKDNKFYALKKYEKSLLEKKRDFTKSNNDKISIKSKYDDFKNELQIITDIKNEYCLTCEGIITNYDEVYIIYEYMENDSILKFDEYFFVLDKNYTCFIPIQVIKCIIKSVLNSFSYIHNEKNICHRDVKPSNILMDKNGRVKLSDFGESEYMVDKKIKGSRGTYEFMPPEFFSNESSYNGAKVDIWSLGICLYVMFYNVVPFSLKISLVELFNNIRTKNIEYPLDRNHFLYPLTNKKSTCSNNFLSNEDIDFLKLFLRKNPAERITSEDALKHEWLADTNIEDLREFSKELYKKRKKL
Chain of L-lactate dehydrogenase (Plasmodium falciparum (isolate CDC / Honduras)) (Q27743 whole entry, looked up): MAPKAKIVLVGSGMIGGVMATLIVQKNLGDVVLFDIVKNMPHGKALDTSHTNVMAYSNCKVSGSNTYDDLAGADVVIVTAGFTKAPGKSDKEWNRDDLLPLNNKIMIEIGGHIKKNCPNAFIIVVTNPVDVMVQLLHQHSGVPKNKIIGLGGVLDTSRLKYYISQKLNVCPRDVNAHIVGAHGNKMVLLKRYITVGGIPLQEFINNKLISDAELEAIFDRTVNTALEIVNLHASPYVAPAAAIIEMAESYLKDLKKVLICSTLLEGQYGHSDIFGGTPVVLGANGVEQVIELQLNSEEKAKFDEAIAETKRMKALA
Chain of Calcium-dependent protein kinase 1 (Plasmodium falciparum (isolate 3D7)) (P62344 whole entry, looked up): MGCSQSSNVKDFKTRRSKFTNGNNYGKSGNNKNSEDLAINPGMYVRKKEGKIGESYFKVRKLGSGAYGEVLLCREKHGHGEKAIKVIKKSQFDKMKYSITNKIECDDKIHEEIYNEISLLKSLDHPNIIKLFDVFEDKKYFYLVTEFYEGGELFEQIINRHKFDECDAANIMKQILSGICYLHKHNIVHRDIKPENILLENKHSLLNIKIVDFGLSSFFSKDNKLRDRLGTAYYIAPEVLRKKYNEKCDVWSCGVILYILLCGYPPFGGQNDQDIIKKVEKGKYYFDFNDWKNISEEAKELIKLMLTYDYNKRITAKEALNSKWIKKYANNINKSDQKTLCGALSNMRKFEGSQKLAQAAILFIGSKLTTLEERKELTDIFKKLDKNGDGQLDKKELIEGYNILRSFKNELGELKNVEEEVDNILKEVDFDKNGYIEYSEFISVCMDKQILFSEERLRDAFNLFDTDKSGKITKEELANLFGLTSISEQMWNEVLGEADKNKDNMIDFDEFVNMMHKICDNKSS
Chain of Plasmodium falciparum protein kinase 6 (PK6, PF3D7_1337100) (Q8IDW1 1-305): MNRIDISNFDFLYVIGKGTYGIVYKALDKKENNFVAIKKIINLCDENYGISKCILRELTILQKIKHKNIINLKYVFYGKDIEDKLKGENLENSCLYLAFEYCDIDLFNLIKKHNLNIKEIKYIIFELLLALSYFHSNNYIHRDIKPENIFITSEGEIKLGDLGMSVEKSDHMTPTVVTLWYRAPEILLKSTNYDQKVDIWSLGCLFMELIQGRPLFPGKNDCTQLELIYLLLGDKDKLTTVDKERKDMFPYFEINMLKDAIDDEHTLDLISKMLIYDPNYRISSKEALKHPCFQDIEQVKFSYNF

Take `Cc1cc(N[C@@H](CC(C)C)C(=O)NCCOc2ccccc2)nc(NCCc2ccc(F)cc2)n1`: the growth inhibition was 54% (active) in assay [1] and 95% (active) in assay [4]. The inhibition was 25% in assay [2] and 1% in assay [3]. For the same compound, the outcome in assay [5], in assay [6], in assay [7] and in assay [8] was inactive.

As to `CCCCc1ccc(S(=O)(=O)Nc2ccc3c(c2)CCN(Cc2c[nH]c4cnccc24)CC3)cc1`, the values for the growth inhibition in assay [1] and in assay [4] were 12% and 99% (active), respectively. The inhibition is 41% in assay [2] and -5% in assay [3]. The outcome in assay [5], in assay [6], in assay [7] and in assay [8] was inactive.

On to `O=C(Nc1cccc(-c2csc(-c3nc4ccccc4[nH]3)c2)c1)c1ccncc1`, for which the growth inhibition in assay [1] is 61% (active); in assay [4], 101% (active). In addition, the inhibition in assay [2] is 64% (active); in assay [3], -1%. The outcome in assay [5], in assay [6], in assay [7] and in assay [8] was inactive.

As for `COc1ccc(CN2CCCN(Cc3cccc(NC(=O)c4cc5ccccc5s4)c3)CC2)cc1`, the results for the growth inhibition in assay [1] and in assay [4] were 32% and 94% (active), respectively. The inhibition in assay [2] was 32%; in assay [3], 5%. Moreover, the outcome in assay [5], in assay [6], in assay [7] and in assay [8] was inactive.

As to `N[C@@H](Cc1cc(I)c(Oc2ccc(O)c(C(=O)O)c2)c(I)c1)C(=O)O`, the growth inhibition in assay [1] was 21%; in assay [4], 97% (active). In addition, the inhibition in assay [2] is 57% (active); in assay [3], -1%. In addition, the result in assay [5], in assay [6], in assay [7] and in assay [8] was inactive.

Take `COc1ccc(-c2ccc(NC(=O)c3ccc(C#N)cc3)cc2)cc1CN(C)CCN(C)C`: the growth inhibition is 58% (active) in assay [1] and 96% (active) in assay [4]. Further, the inhibition was 28% in assay [2] and 2% in assay [3]. Besides, the outcome in assay [5], in assay [6], in assay [7] and in assay [8] was inactive.

Take `NC(=O)c1ccc(-c2ccc3ccnc(N)c3c2)cc1`: the growth inhibition in assay [1] was 98% (active); in assay [4], 101% (active). In addition, the inhibition is 56% (active) in assay [2] and -2% in assay [3]. In addition, the result in assay [5], in assay [6], in assay [7] and in assay [8] was inactive.

On to `COc1ccc(Cn2ncc3c4c(N)nc(N)nc4ccc32)cc1OC`, for which the growth inhibition in assay [1] was 95% (active); in assay [4], 94% (active). The inhibition is 68% (active) in assay [2] and 3% in assay [3]. For the same compound, the result in assay [5], in assay [6], in assay [7] and in assay [8] was inactive.

As to `CC(=O)c1c(C)[nH]c(C(=O)Nc2ccc(-c3nc4ccc(C)cc4s3)cc2)c1C`, the growth inhibition in assay [1] is 40%; in assay [4], 92% (active). Besides, the inhibition in assay [2] was 11%; in assay [3], -2%. In addition, the outcome in assay [5], in assay [6], in assay [7] and in assay [8] was inactive.

As for `COc1ccc(Cl)cc1N1CCN(CCCNC(=O)c2ccc(-c3nc4cc(Cl)c(F)cc4[nH]3)c(F)c2)CC1`, the growth inhibition is 91% (active) in assay [1] and 101% (active) in assay [4]. Moreover, the inhibition in assay [2] was 21%; in assay [3], 5%. Further, the result in assay [5], in assay [6], in assay [7] and in assay [8] was inactive.

For the compound `CC(C)CC(=O)N(Cc1ccc(-c2ccc(CNC3Cc4ccccc4C3)cc2)cc1)C1CCNCC1`, the growth inhibition in assay [1] is 65% (active); in assay [4], 85% (active). The values for the inhibition in assay [2] and in assay [3] were 20% and -5%, respectively. For the same compound, the result in assay [5], in assay [6], in assay [7] and in assay [8] was inactive.

For `O=C(/C=C/c1ccc(C(F)(F)F)cc1)NCCCCCN1CCCN(C(=O)Nc2ccc(Cl)c(C(F)(F)F)c2)CC1`, the growth inhibition was 31% in assay [1] and 99% (active) in assay [4]. Also, the figures for the inhibition in assay [2] and in assay [3] were 64% (active) and 4%, respectively. Also, the result in assay [5], in assay [6], in assay [7] and in assay [8] was inactive.

For `Cc1noc(C)c1-c1ccc2c(Nc3ccccc3C(C)(C)C)c(C(=O)NCc3ccccc3)cnc2c1`, the growth inhibition was 89% (active) in assay [1] and 99% (active) in assay [4]. The inhibition in assay [2] is 20%; in assay [3], -1%. The outcome in assay [5], in assay [6], in assay [7] and in assay [8] was inactive.

For the compound `Fc1ccc2nc(-c3ccc(-c4ccc(CNCC5CCCO5)cc4)cc3)[nH]c2c1` (stereo not given), the growth inhibition was 100% (active) in assay [1] and 101% (active) in assay [4]. Further, the results for the inhibition in assay [2] and in assay [3] were 26% and -3%, respectively. In addition, the outcome in assay [5], in assay [6], in assay [7] and in assay [8] was inactive.

In the case of `CC(=O)c1c(Nc2c(C)cc(C)cc2C)oc(C)cc1=O`, the values for the growth inhibition in assay [1] and in assay [4] were 83% (active) and 95% (active), respectively. For the same compound, the inhibition in assay [2] and in assay [3] was 7% throughout. Further, the outcome in assay [5], in assay [6], in assay [7] and in assay [8] was inactive.

Take `O=C(Nc1ccc(-c2nc3ccccc3[nH]2)cc1)c1ccc(S(=O)(=O)N2CCc3ccccc32)cc1`: the growth inhibition in assay [1] was 34%; in assay [4], 102% (active). The inhibition in assay [2] is 32%; in assay [3], 3%. Besides, the outcome in assay [5], in assay [6], in assay [7] and in assay [8] was inactive.

Regarding `O=C1CCCN1CCCNCc1ccc(-c2cccc(-c3nc4ccccc4[nH]3)c2)cc1`, the growth inhibition in assay [1] is 0%; in assay [4] it was 96% (active). For the same compound, the results for the inhibition in assay [2] and in assay [3] were 19% and -5%, respectively. In addition, the outcome in assay [5], in assay [6], in assay [7] and in assay [8] was inactive.

As for `COc1cc(NC(=O)/C=C/c2ccccc2OC(F)(F)F)cc(OCCN2CCC(O)(c3ccccc3)CC2)c1`, the figures for the growth inhibition in assay [1] and in assay [4] were 50% (active) and 102% (active), respectively. The inhibition in assay [2] is 61% (active); in assay [3], 2%. Also, the outcome in assay [5], in assay [6], in assay [7] and in assay [8] was inactive.

As to `O=C(/C=C/c1ccc(Cl)c(Cl)c1)NCCCCCN1CCC(NC(=O)Nc2ccc(F)cc2F)CC1`, the growth inhibition in assay [1] was 23%; in assay [4] it was 102% (active). Besides, the inhibition in assay [2] is 14%; in assay [3] it was 2%. The result in assay [5], in assay [6], in assay [7] and in assay [8] was inactive.

For `O=S(=O)(Nc1ccc(CCN2CCCCC2CCN2CCCC2)cc1)c1ccc(-c2ccccc2)cc1` (stereo not given), the growth inhibition is 18% in assay [1] and 98% (active) in assay [4]. In addition, the inhibition in assay [2] was 18%; in assay [3], -1%. The result in assay [5], in assay [6], in assay [7] and in assay [8] was inactive.

One may read the inhibition as the drop in the measured response relative to a control, in per cent.

For the origin of these results see PubChem BioAssay.
